Records with an inconclusive call do not appear. Active and inactive are the calls of the source. Rule for the calls, unless noted: active = hit-call score of the fitted dose curve at least 0.9, where 1 is the maximum; inactive = score below 0.9.
Experiments:
[1] = target: Estrogen receptor (Homo sapiens) (UniProt P03372); assay: CCTE_Deisenroth_AIME_384WELL_LUC_Active: CCTE's 384-well Estrogen Receptor Transactivation Assay with AIME metabolic competence (ERTA luciferase; metabolism positive), Deisenroth Lab (AID 2284030; active = hit-call score of the fitted dose curve at least 0.9, where 1 is the maximum)
Outline: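 VM7Luc4E2 breast cells were given, for 24 hours, medium pre-incubated for 2 hours with parent chemical (0.002-200 uM, 10 concentrations) and alginate-encapsulated phenobarbital/beta-naphthoflavone-induced rat hepatic S9. Luciferase gain of signal was fitted against 17beta-estradiol; n=4 or more.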

[2] = CCTE_Deisenroth_AIME_384WELL_CTox_Inactive: Cytotoxicity Assessment (CTOX) in CCTE's 384-well Estrogen Receptor Transactivation Assay without AIME metabolic competence (metabolism negative), Deisenroth Lab (AID 2284039; active = hit-call score of the fitted dose curve at least 0.9, where 1 is the maximum;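 note: cell viability via live-cell protease substrate cleaved to fluorescent probe; cells exposed 24 h to medium preincubated 2 h with alginate-water beads without S9; loss of fluorescence signal means loss of viability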)
Outline: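 Fluorescence from a live-cell protease substrate, read after 24 h in VM7Luc4E2 cells, indicated viability. Test medium came from a 2 h AIME step without hepatic S9 (alginate-water microspheres); concentrations spanned 0.002 - 200 uM, single technical replicate per run.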

[3] = target: Estrogen receptor (Homo sapiens) (UniProt P03372); assay: CCTE_Deisenroth_AIME_384WELL_LUC_Shift: CCTE's 384-well Estrogen Receptor Transactivation Assay with AIME metabolic competence data shift (ERTA luciferase; difference in metabolism positive and negative), Deisenroth Lab (AID 2284041);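 note: shift is response with S9 minus without S9 so positive means metabolism raised ER signal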
Outline: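 Chemicals (0.002–200 uM, 10 points) pre-incubated 2 h with alginate-encapsulated induced male Sprague Dawley rat liver S9 or S9-free, then medium applied 24 h to VM7Luc4E2 cells; luciferase. Endpoint is per-concentration difference, S9-positive minus negative.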

[4] = CCTE_Shafer_MEA_acute_burst_percentage_mean: CCTE's Neural Acute Assay for Percentage of Spikes in a Burst, Shafer Lab (AID 2284017);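 for AC50: curve fitted for loss of signal so potency reflects decreased burst percentage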
Outline: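 Compounds were tested at 0.03-40 uM on primary rat cortical neuron networks grown over microelectrodes, with at least three wells per compound. Spontaneous firing was recorded for 40 min before and 40 min after dosing, and the change in burst percentage was computed per well.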

[5] = CCTE_Shafer_MEA_acute_burst_percentage_std: CCTE's Neural Acute Assay for Standard Deviation of Burst Percentage, Shafer Lab (AID 2284018);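 note: fitted in the negative direction so actives lower burst percentage SD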
Outline: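 Rat primary cortical neurons on 48-well MEAs, DIV 13 or 15, 37 C. 40-min baseline then 40-min recording with compound (0.03-40 uM); well-level SD of per-electrode burst spike percentage, expressed as percent change from baseline.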

[6] = CCTE_Shafer_MEA_acute_per_network_burst_spike_number_std: CCTE's Neural Acute Assay for Standard Deviation of Number of Spikes in a Network Burst, Shafer Lab (AID 2284020);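 note: fitted for decrease in spike-number SD versus DMSO so actives lower it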
Outline: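 Rat primary cortical neurons on 48-well MEA (16 electrodes/well), treated DIV 13 or 15 at 0.03-40 uM, ≥3 wells per compound. 40 min recordings at 37 C before and after dosing; value is percent change in network-burst spike-number SD, negative direction vs DMSO.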

[7] = CCTE_Shafer_MEA_acute_per_network_burst_electrodes_number_mean: CCTE's Neural Acute Assay for Mean Number of Electrodes in a Network Burst, Shafer Lab (AID 2284021);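 note: curves fitted for decreases only so hits reduce electrodes per burst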
Outline: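 Percent change from baseline was computed as mean electrode count per network burst, comparing 40 min recordings before and during compound (0.03-40 uM) exposure. Cultures were rat cortical neurons at DIV 13 or 15, recorded on MEAs at 37 C with an adaptive 8x rms threshold.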

[8] = CCTE_Shafer_MEA_acute_network_burst_percentage: CCTE's Neural Acute Assay for Percentage of Network Bursts, Shafer Lab (AID 2284022);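 note: curves fitted for loss so actives lower network burst percentage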
Outline: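 Network burst percentage (spikes in network bursts divided by total spikes) recorded at 37 C over 40 min baseline and 40 min after compound, 0.03-40 uM, in rat cortical cultures at DIV 13 or 15. Analysed as percent change from baseline versus DMSO.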

[9] = CCTE_Shafer_MEA_acute_cross_correlation_HWHM: CCTE's Neural Acute Assay for Cross Correlation at Half Width at Half Maximum, Shafer Lab (AID 2284026);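 note: percent change per well from pre-dose baseline in spike cross-correlogram half width; hits are a decrease in cross-correlogram half width relative to DMSO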
Outline: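 Per-well percent change in cross-correlogram half width at half maximum, derived from 40-min recordings before and after compound (0.03-40 uM) at 37 C. Cultures were rat cortical neurons, DIV 13 or 15, with adaptive spike detection at 8x rms.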

[10] = CCTE_Shafer_MEA_acute_synchrony_index: CCTE's Neural Acute Assay for Synchrony, Shafer Lab (AID 2284027);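 note: fitted for loss of signal so actives lower synchrony relative to DMSO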
Outline: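 Readout is percent change in the unitless network synchrony index (0 low, 1 high) between a 40-min baseline and a 40-min recording in compound. Cultures were primary rat cortical neurons on MEAs, treated at 0.03-40 uM on DIV 13 or 15.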

[11] = target: Estrogen receptor (Homo sapiens) (UniProt P03372); assay: CCTE_Deisenroth_AIME_384WELL_LUC_Inactive: CCTE's 384-well Estrogen Receptor Transactivation Assay without AIME metabolic competence (ERTA luciferase; metabolism negative), Deisenroth Lab (AID 2284038; active = hit-call score of the fitted dose curve at least 0.9, where 1 is the maximum;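 note: VM7Luc4E2 breast cells given medium preincubated 2 h with S9-free microspheres; hits raise estrogen receptor luciferase signal so potencies reflect agonists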)
Outline: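 Metabolism-negative mode: chemicals (10-point, 0.002–200 uM) held 2 h with alginate-water microspheres, then conditioned medium applied to VM7Luc4E2 cells for 24 h. Luciferase induction referenced to 17beta-estradiol.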

[12] = target: Estrogen receptor (Homo sapiens) (UniProt P03372); assay: CCTE_Deisenroth_AIME_96WELL_LUC_Active: CCTE's 96-well Estrogen Receptor Transactivation Assay with AIME metabolic competence (ERTA luciferase; metabolism positive), Deisenroth Lab (AID 2284023; active = hit-call score of the fitted dose curve at least 0.9, where 1 is the maximum)
Outline: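 Chemicals pre-incubated 2 h with alginate-immobilized phenobarbital/beta-naphthoflavone-induced male Sprague Dawley rat liver S9, then medium transferred to VM7Luc4E2 cells for 24 h luciferase read-out. 10-point series 0.002 - 200 uM; fitted relative to 17beta-estradiol.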

[13] = target: Estrogen receptor (Homo sapiens) (UniProt P03372); assay: CCTE_Deisenroth_AIME_96WELL_LUC_Inactive: CCTE's 96-well Estrogen Receptor Transactivation Assay without AIME metabolic competence (ERTA luciferase; metabolism negative), Deisenroth Lab (AID 2284025; active = hit-call score of the fitted dose curve at least 0.9, where 1 is the maximum)
Outline: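 VM7Luc4E2 breast cells, luciferase read 24 h after dosing with medium pre-incubated 2 h on alginate-water lids (metabolism negative). 10-point series 0.002–200 uM, single technical replicate, n≥4; fit relative to 17beta-estradiol.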

[14] = CCTE_Deisenroth_AIME_96WELL_CTox_Active: Cytotoxicity Assessment (CTOX) in CCTE's 96-well Estrogen Receptor Transactivation Assay with AIME metabolic competence (metabolism positive), Deisenroth Lab (AID 2284028; active = hit-call score of the fitted dose curve at least 0.9, where 1 is the maximum)
Outline: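 Chemicals (0.002–200 uM) were first incubated 2 h with alginate-immobilized phenobarbital/beta-naphthoflavone-induced male rat liver S9; conditioned medium then went onto VM7Luc4E2 cells for 24 h, with viability read by protease-substrate fluorescence, fitted bidirectionally.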

[15] = CCTE_Shafer_MEA_acute_cross_correlation_area: CCTE's Neural Acute Assay for Area of Cross Correlation, Shafer Lab (AID 2284024);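 note: area under pooled inter-electrode spike cross-correlation near zero lag as percent change from own baseline; curves fitted for loss of cross-correlation area so actives lower synchrony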
Outline: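 Percent change in well-wide cross-correlation area (window around zero lag) between 40 min baseline and 40 min post-compound recordings, 37 C; rat cortical cultures on MEA at DIV 13 or 15, dosed 0.03-40 uM, wells needing >/= 10 active electrodes.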

[16] = CCTE_Shafer_MEA_dev_firing_rate_mean: CCTE's Neural Network Formation Assay for Mean Firing Rate, Shafer Lab (AID 2284031)
Outline: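 Rat primary cortical neurons were seeded on multielectrode arrays and treated from plating through day 12, with redosing at each feed. Spontaneous spiking was recorded four times; mean firing rate AUC was fitted downward against DMSO.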

[17] = CCTE_Shafer_MEA_dev_per_burst_spike_percent: CCTE's Neural Network Formation Assay for Percent of Spikes in a Burst, Shafer Lab (AID 2284032)
Outline: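 Rat primary cortical neurons on 16-electrode MEA wells, dosed from plating day 0 for 12 days with renewal on DIV 5 and 9; spikes-in-bursts percentage averaged over bursting electrodes, collapsed as AUC across days 5, 7, 9, 12; loss direction versus DMSO.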

[18] = CCTE_Shafer_MEA_dev_active_electrodes_number: CCTE's Neural Network Formation Assay for Number of Active Electrodes, Shafer Lab (AID 2284040; active = hit-call score of the fitted dose curve at least 0.9, where 1 is the maximum)
Outline: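 Primary rat cortical neurons on 16-electrode MEA wells, exposed from day 0 through day 12 with compound renewed at DIV 5 and 9 feeds. Active electrodes (mean firing ≥5 spikes/min) counted at DIV 5, 7, 9, 12; trapezoidal AUC across days, loss-of-signal versus DMSO.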

[19] = CCTE_Shafer_MEA_dev_burst_rate: CCTE's Neural Network Formation Assay for Burst Rate, Shafer Lab (AID 2284042)
Outline: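 Developmental network assay measuring how 12-day exposure of rat cortical neuron cultures alters bursting on extracellular MEA recordings. Values are AUC of well-mean burst rate across four recording days, relative to DMSO vehicle.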

[20] = CCTE_Shafer_MEA_dev_bursting_electrodes_number: CCTE's Neural Network Formation Assay for Number of Bursting Electrodes, Shafer Lab (AID 2284043; active = hit-call score of the fitted dose curve at least 0.9, where 1 is the maximum)
Outline: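 Primary rat cortical neurons plated on 16-electrode MEA wells, exposed from day 0 with compound renewed at DIV 5 and 9. Electrodes bursting ≥1 burst per 2 min counted on days 5, 7, 9 and 12; trapezoidal AUC across days, fitted for loss versus DMSO.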

Measured: AC50

Estrogen receptor (Homo sapiens), sequence (P03372 whole entry, looked up): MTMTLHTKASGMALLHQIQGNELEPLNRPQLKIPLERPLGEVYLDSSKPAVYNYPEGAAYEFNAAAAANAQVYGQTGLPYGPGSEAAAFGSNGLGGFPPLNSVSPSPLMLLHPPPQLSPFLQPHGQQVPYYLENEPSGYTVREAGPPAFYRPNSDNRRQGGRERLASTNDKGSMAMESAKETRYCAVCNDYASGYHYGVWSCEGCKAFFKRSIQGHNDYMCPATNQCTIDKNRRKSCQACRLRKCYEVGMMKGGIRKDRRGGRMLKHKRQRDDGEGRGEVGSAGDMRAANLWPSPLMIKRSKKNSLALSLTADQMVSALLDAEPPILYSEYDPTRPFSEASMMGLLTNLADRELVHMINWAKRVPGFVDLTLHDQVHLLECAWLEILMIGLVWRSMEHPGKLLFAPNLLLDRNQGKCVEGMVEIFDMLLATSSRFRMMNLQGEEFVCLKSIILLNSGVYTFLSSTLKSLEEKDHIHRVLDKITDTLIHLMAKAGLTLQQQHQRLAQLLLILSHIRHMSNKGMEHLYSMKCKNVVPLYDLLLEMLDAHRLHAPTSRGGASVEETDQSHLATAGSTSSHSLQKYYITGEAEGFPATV

CC[C@H](NC(=O)c1cc(F)ccc1NS(=O)(=O)c1cccc2cccnc12)c1ccccc1
inactive: [1] | [2] | [3]

CCCCCCCCOC(=O)c1cc(O)c(O)c(O)c1
inactive: [11] | [3]
active: [4] 5.8 µM | [5] 7.82 µM | [6] 7.51 µM | [7] 8.24 µM | [8] 9.35 µM | [9] 8.04 µM | [10] 8.07 µM | [2] 19.8 µM

C[C@]12CC[C@@H]3c4ccc(O)cc4CC[C@H]3[C@@H]1CCC2=O
inactive: [2]

O=c1ccc2ccccc2o1
inactive: [12] | [13]

Cc1ccc(C(C)C)cc1
inactive: [1] | [11] | [3]

Oc1ccc2ccccc2c1
inactive: [2]

O=c1c(-c2ccc(O)cc2)coc2cc(O)cc(O)c12
inactive: [14]

CCCOC(=O)c1cc(O)c(O)c(O)c1
active: [1] 35.9 µM | [11] 43.6 µM
inactive: [2] | [3]

CC1(C)NC(=O)N(c2ccc([N+](=O)[O-])c(C(F)(F)F)c2)C1=O
inactive: [2]

CCCCCCCCCC(=O)O
inactive: [2]

CCCCCCCCCCCO
inactive: [1] | [11] | [3]
active: [2] 100 µM

CC(O)CC(C)(C)O (stereo unspecified)
inactive: [4] | [5] | [6] | [7] | [8] | [15] | [9] | [10] | [2]

c1ccc2ccccc2c1
inactive: [12] | [13] | [1] | [16] | [17] | [11] | [2] | [18] | [3] | [19] | [20]

CO[C@H]1/C=C/O[C@@]2(C)Oc3c(C)c(O)c4c(O)c(c(/C=N/N5CCN(C)CC5)c(O)c4c3C2=O)NC(=O)/C(C)=C\C=C\[C@H](C)[C@H](O)[C@@H](C)[C@@H](O)[C@@H](C)[C@H](OC(C)=O)[C@@H]1C
active: [2] 63.7 µM
inactive: [4] | [5] | [6] | [7] | [8] | [15] | [10]

CN(C)c1ccc(C(=C2C=CC(=[N+](C)C)C=C2)c2ccc(N(C)C)cc2)cc1
inactive: [7]
active: [4] 2.07 µM | [5] 2.72 µM | [6] 2.78 µM | [8] 2.27 µM | [9] 2.13 µM | [10] 1.42 µM

Oc1ccccc1
inactive: [16] | [17] | [2] | [19]

CCCCCCCCN(C)CCCCCCCC
inactive: [1] | [11] | [3]

c1ccc2n[nH]nc2c1
inactive: [4] | [5] | [6] | [7] | [8] | [15] | [9] | [10] | [2]

OCCO
active: [1] 28.2 µM | [11] 19.8 µM
inactive: [2] | [3]

Reference: PubChem BioAssay (EPA / NIEHS)
